Measurements published in the supplement of paper PMC11732987, “Enantioselective OTUD7B fragment discovery through chemoproteomics screening and high-throughput optimisation” (Communications Chemistry, 2025).

Key:
Assay in all cases: log2 ratio of Biotin-Ahx-Ub-VS probe labelling (fragment/DMSO); higher = less target engagement (more negative = stronger competition), active = hit call of the paper (q ≤ 0.05, log2 ratio ≤ -1)
Conditions in all cases: compound concentration: 200 uM; treatment time: 3 h
USP42 = target: T1, USP42 (UniProt Q9H9J4)
T1 sequence (whole entry): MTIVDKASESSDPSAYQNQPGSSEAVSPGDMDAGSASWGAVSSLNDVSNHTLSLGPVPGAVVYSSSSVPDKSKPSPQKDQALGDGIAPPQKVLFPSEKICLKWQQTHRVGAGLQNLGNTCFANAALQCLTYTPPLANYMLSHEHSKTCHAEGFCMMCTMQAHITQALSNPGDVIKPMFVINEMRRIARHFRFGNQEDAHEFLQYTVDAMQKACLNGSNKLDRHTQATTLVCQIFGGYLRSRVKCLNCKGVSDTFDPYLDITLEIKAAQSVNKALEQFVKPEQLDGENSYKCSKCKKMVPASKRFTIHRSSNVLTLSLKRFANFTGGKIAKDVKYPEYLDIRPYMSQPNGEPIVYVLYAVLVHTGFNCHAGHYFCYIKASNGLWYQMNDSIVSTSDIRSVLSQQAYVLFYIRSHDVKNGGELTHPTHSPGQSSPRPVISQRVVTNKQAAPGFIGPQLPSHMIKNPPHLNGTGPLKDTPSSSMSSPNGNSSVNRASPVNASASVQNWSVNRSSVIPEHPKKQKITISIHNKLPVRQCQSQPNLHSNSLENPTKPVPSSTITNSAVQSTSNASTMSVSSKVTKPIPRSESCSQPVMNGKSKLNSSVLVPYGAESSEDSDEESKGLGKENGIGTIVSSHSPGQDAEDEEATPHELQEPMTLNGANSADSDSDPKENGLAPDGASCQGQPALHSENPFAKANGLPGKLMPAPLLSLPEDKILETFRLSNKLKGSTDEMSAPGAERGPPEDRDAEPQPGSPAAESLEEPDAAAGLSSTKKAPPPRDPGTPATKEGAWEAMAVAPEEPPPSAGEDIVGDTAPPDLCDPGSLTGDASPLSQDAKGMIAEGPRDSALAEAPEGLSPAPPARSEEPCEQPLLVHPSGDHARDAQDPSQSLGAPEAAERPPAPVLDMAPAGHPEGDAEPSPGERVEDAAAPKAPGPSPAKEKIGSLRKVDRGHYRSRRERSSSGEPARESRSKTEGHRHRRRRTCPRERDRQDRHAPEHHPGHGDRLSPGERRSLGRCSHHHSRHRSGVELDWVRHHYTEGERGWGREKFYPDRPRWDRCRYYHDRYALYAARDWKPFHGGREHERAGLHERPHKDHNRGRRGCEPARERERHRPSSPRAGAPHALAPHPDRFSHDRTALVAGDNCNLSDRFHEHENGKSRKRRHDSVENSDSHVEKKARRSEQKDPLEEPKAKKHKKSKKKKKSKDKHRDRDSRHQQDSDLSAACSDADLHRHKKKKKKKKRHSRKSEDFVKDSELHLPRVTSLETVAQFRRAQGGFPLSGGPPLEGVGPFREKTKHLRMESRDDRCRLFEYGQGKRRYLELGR
Outline: (§1)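 HEK293T lysate (495 µg per sample, in Tris/CHAPS/IGEPAL buffer with protease inhibitors) was treated in triplicate with fragment at 200 µM or with DMSO for 3 h. It was then treated with Biotin-Ahx-Ub-VS (0.5 µM final) for 1 h. Labelled DUBs were NeutrAvidin-enriched, digested with LysC and trypsin, and run by diaPASEF LC-MS/MS. Spectronaut label-free quantities were global-median-normalised. Values are average log2 ratios fragment/DMSO by unpaired t-test, using proteins with ≥2 unique peptides.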

USP46 = USP46 (UniProt P62068)
Outline: as §1

USP47 = target: T2, USP47 (UniProt Q96K76)
T2 sequence (whole entry): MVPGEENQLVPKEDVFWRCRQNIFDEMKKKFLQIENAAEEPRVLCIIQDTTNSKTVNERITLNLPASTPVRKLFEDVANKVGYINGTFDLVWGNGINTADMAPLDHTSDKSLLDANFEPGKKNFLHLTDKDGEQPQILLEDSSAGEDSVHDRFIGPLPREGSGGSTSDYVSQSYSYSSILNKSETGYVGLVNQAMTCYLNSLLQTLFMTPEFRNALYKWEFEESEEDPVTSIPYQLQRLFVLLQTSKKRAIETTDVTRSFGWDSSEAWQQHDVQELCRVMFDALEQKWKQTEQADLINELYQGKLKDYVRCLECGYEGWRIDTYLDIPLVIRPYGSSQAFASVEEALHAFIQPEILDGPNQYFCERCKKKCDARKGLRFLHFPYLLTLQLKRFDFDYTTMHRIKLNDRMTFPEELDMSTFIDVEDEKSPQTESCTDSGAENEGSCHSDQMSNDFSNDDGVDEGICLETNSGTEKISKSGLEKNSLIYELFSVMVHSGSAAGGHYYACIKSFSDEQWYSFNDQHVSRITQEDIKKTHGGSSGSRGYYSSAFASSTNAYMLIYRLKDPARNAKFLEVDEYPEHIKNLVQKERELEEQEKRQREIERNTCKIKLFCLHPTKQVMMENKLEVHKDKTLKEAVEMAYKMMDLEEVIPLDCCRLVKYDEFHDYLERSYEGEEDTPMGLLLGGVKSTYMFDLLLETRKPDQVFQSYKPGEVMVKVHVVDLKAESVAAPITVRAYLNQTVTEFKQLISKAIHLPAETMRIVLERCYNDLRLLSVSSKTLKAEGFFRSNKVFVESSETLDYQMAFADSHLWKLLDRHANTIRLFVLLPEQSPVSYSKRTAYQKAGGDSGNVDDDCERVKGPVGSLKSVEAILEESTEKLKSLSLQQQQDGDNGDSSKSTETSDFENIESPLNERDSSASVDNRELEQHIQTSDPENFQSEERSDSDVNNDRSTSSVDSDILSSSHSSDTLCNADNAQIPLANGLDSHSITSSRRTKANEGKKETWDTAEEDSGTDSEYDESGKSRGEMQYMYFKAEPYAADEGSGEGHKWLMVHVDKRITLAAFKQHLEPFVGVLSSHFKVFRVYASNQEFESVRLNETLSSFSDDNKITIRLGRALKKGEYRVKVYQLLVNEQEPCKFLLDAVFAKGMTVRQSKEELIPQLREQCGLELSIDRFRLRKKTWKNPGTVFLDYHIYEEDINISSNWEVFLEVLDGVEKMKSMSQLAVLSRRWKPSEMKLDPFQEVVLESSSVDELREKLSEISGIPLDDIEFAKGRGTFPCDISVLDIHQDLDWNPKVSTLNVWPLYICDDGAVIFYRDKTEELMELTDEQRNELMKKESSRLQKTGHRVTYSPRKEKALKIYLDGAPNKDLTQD
Outline: as §1

USP48 = target: T3, USP48 (UniProt Q86UV5)
T3 sequence (whole entry): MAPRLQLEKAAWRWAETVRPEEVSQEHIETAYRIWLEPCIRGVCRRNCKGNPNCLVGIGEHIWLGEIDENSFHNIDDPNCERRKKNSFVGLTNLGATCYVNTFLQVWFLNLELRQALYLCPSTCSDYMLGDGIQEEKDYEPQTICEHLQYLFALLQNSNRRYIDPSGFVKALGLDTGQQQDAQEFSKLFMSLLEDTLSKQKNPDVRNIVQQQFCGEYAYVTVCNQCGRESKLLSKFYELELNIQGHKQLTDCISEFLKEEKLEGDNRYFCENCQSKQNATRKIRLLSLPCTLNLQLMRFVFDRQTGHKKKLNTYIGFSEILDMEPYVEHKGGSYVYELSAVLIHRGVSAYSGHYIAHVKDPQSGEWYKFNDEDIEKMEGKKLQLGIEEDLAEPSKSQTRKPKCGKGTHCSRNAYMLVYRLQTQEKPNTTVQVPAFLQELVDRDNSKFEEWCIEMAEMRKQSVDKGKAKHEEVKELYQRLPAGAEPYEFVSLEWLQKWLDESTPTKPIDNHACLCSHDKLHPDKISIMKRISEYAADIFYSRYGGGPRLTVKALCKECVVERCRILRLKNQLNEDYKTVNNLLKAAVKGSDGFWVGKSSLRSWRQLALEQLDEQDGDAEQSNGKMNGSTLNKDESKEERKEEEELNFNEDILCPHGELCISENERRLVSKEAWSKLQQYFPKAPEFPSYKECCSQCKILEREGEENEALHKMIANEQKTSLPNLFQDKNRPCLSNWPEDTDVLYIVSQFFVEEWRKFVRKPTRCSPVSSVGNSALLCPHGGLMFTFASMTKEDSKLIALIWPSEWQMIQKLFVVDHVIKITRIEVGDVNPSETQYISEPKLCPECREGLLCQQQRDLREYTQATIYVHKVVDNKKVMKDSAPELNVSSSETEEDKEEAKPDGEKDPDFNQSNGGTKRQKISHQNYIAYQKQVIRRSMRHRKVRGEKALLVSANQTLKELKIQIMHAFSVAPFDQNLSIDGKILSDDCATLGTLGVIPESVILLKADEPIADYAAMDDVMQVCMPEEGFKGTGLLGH
Outline: as §1

USP5 = target: T4, USP5 (UniProt P45974)
T4 sequence (whole entry): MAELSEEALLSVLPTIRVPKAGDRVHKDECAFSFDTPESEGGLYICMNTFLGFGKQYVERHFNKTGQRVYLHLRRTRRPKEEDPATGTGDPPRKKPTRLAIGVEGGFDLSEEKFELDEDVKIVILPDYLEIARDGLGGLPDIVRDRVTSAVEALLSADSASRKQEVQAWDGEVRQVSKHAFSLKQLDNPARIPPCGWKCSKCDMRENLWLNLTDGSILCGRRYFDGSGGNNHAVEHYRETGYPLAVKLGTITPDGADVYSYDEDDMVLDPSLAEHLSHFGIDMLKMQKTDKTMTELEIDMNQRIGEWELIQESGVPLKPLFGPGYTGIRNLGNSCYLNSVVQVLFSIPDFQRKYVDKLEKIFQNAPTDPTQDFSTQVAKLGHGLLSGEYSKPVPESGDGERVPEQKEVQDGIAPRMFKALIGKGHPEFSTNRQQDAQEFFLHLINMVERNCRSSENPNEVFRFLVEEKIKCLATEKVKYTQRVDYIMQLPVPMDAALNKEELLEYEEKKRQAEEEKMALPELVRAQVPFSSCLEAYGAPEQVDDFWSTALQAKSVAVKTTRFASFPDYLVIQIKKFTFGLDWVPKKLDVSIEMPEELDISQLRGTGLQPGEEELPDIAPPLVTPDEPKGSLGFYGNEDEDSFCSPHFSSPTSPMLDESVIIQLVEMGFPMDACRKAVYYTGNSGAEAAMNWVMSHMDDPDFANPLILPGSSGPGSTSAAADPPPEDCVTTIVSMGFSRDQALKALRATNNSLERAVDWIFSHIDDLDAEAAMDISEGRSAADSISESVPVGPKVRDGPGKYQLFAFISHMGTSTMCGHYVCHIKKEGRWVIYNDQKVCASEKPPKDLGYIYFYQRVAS
Outline: as §1

USP54 = USP54 (UniProt Q70EL1)
Outline: as §1

USP7 = USP7 (UniProt Q93009)
Outline: as §1

USP8 = target: T5, USP8 (UniProt P40818)
T5 sequence (whole entry): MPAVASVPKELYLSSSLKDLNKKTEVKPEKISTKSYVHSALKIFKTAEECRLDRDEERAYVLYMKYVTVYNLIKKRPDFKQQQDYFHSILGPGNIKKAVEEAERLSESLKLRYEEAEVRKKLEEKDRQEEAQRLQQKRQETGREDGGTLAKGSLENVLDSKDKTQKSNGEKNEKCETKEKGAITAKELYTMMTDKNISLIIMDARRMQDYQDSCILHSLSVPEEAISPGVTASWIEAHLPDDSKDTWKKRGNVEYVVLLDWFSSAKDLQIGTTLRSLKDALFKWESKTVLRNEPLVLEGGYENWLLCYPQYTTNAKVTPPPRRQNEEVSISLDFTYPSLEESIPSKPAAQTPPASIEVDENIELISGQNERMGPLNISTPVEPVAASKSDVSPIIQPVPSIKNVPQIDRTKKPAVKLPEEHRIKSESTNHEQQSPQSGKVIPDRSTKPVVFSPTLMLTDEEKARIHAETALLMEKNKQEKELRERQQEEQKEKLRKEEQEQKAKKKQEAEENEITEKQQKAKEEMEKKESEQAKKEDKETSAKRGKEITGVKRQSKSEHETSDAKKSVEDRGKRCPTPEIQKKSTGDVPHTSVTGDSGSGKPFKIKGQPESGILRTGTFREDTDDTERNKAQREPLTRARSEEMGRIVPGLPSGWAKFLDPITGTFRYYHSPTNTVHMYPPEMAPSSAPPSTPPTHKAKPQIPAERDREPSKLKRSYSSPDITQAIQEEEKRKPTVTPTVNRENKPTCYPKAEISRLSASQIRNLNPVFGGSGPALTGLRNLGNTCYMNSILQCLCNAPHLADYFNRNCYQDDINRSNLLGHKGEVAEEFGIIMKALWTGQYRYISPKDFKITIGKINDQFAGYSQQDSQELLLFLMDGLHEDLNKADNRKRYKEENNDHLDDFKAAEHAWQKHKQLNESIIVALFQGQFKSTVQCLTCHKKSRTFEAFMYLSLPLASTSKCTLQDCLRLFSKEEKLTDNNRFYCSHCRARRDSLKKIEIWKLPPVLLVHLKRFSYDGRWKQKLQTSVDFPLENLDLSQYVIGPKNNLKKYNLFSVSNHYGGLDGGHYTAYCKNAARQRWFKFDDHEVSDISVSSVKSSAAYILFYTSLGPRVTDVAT
Outline: as §1

USP9X = USP9X (UniProt Q93008)
Outline: as §1

UniProt O00487 = target: UniProt O00487
Outline: as §1

Measured: log2 ratio of Biotin-Ahx-Ub-VS probe labelling

Chain of USP7 (Q93009 whole entry, looked up): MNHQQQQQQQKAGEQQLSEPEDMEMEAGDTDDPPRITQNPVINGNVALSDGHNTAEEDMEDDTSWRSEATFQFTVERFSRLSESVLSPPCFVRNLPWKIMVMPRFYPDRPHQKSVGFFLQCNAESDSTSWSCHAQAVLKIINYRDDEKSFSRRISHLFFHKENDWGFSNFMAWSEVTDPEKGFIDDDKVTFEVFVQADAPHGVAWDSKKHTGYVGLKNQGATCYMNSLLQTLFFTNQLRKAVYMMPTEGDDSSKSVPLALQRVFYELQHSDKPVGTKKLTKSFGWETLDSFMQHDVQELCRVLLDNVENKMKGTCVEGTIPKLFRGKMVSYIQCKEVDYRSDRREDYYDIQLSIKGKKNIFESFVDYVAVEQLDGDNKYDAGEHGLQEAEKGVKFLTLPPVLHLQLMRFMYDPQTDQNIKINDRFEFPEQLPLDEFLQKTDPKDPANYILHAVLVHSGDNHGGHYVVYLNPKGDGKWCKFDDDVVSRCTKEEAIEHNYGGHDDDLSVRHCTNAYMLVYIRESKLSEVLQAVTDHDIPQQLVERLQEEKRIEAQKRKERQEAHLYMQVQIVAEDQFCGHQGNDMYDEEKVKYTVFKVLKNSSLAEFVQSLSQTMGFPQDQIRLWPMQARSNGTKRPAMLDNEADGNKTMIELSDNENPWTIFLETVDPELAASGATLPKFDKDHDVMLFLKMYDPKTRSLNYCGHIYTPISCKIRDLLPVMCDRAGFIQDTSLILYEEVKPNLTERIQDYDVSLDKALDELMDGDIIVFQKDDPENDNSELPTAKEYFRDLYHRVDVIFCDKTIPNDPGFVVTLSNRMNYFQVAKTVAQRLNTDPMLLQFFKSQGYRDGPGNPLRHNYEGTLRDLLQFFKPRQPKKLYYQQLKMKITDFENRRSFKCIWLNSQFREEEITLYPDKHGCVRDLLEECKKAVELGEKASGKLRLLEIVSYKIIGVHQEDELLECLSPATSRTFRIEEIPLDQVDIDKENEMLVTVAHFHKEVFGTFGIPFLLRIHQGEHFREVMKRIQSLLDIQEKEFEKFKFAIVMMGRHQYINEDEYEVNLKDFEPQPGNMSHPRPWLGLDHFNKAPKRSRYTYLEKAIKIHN
Chain of UniProt O00487 (O00487 whole entry): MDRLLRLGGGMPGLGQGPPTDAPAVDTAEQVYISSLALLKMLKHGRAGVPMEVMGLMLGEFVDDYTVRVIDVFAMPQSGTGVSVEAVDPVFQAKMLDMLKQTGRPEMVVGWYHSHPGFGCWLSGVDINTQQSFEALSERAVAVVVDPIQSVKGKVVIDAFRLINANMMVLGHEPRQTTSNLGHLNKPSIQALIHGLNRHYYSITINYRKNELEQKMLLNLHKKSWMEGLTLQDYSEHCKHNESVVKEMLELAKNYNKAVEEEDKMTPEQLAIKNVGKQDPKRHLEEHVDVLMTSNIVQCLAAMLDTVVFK
Chain of USP54 (Q70EL1 whole entry): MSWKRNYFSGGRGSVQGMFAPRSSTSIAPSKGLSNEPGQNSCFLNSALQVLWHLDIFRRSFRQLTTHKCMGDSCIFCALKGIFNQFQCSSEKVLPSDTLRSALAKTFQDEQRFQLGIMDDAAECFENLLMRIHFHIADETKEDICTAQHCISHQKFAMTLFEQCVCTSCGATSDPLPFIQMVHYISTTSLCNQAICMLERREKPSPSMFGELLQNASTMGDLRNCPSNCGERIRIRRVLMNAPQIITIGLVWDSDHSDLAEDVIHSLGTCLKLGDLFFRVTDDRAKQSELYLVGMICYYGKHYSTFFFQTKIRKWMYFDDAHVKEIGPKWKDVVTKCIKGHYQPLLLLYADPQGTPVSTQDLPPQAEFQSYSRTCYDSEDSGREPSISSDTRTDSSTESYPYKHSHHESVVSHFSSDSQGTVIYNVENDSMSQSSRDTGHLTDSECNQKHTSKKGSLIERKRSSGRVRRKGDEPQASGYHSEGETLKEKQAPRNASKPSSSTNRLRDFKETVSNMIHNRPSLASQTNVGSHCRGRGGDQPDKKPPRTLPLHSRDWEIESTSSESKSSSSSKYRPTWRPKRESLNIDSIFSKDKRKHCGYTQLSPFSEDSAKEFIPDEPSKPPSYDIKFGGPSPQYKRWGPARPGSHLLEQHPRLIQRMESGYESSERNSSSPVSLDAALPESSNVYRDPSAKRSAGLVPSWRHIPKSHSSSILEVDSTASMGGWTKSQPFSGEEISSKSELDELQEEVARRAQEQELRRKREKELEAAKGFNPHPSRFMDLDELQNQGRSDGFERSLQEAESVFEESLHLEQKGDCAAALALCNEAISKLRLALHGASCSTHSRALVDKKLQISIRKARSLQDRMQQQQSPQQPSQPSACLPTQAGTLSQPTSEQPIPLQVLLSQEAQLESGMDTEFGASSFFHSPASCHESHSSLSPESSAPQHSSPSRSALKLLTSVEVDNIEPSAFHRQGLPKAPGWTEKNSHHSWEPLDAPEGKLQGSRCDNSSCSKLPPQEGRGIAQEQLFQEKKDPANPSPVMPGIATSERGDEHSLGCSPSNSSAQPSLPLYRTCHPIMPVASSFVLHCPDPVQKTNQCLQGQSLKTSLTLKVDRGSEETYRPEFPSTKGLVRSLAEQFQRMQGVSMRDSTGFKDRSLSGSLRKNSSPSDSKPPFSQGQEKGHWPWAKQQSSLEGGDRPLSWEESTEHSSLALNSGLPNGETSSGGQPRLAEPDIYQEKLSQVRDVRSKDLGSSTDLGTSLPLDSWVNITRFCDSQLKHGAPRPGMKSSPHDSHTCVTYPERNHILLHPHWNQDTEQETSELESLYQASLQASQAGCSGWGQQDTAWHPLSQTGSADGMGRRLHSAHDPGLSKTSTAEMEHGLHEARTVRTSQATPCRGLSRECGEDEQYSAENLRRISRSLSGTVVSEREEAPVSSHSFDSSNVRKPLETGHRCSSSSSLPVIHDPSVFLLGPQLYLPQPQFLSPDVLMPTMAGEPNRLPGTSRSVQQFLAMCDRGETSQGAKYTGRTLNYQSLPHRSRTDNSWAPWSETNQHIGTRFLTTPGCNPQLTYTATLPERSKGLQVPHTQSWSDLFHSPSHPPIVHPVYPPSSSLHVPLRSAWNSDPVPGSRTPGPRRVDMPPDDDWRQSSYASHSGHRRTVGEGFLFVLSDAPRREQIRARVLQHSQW
Chain of USP46 (P62068 whole entry): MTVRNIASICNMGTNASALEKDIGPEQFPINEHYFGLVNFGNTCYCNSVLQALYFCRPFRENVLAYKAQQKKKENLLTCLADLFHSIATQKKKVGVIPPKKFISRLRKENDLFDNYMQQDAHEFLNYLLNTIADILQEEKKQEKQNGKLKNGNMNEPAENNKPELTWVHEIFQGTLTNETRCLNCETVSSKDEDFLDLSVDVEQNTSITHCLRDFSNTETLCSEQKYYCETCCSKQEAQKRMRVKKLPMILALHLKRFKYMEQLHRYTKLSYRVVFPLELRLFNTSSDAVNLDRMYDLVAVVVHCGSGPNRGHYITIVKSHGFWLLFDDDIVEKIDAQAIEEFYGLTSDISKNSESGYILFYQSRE

NC(=O)C1CCCCN1C(=O)CCl (stereo not given)
active: USP48 -1.03
inactive: USP42 -0.0547 | USP46 0.025 | USP47 -0.299 | USP5 0.371 | USP54 0.325 | USP7 -0.76 | USP8 -0.26 | USP9X -0.213 | UniProt O00487 -0.0664
